# Results: ChEMBL document CHEMBL1201862, “PubChem BioAssay data set” (2004)
# The campaign covered roughly 400,000 compounds. About 2,100 (0.53%) were called active. Roughly 14% stayed inconclusive and do not appear here. How the calls were made is not given here. This excerpt belongs to a sample that is enriched for actives.
# Target: Ataxin-2 (Homo sapiens) (UniProt Q99700)
# Assay: qHTS for Inhibitors of ATXN expression.
# Assay type: functional
# Chain of Ataxin-2 (Homo sapiens) (Q99700 whole entry): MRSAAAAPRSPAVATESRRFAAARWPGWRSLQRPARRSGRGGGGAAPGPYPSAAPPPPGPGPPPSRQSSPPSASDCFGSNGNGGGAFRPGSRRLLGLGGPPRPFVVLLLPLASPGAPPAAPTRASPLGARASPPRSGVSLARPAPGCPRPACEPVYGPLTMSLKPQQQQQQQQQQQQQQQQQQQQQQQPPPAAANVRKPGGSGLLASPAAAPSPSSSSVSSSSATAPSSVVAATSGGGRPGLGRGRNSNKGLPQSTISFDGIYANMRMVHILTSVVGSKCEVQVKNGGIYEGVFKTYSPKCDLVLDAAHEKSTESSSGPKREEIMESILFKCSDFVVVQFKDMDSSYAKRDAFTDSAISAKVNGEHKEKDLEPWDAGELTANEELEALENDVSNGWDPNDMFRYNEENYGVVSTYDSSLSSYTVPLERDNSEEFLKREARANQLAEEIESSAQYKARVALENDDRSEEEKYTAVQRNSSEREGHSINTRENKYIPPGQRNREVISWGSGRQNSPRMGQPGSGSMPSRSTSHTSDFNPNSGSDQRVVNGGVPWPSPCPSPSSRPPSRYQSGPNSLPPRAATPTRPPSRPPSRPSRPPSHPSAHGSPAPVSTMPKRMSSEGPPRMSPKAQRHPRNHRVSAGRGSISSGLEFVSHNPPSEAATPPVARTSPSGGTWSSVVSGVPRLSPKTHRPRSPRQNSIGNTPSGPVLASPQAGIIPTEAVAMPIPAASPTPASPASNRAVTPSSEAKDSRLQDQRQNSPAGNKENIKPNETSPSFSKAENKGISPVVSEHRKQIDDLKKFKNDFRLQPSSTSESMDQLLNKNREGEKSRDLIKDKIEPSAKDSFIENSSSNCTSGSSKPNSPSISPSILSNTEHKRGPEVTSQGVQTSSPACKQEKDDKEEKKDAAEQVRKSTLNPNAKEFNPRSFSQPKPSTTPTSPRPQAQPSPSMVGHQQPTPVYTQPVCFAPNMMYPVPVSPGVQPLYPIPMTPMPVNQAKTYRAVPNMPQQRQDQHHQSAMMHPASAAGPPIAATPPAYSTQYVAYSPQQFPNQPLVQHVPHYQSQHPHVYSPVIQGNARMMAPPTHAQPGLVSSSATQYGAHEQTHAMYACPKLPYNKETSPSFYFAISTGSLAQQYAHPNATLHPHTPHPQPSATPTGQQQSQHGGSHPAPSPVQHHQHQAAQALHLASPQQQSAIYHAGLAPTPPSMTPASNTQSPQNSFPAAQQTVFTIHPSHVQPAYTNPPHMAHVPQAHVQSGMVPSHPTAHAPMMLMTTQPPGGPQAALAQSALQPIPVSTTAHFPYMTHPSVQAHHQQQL
row,Compound,Potency
1,C#CCOCCOCCOCCNc1nc(N2CCN(C(=O)CCCCCCCCCCNC(=O)Cn3cc(C[C@@H](C)O)nn3)CC2)nc(N2CCN(C(=O)CCCCCCCCCCNC(=O)[C@@H]([C@H](C)CC)n3cc(CCCCCN)nn3)CC2)n1,20 µM (active)
2,CCN(C(=O)COC(=O)c1cccc(S(=O)(=O)N(C)C)c1)c1c(N)n(Cc2ccccc2)c(=O)[nH]c1=O,inactive
3,CC1=C(C)C(C)=C(C#N)C(=C(C#N)C#N)N1,inactive
4,Cc1cccn2c(=O)c3cc(C(=O)NCC4CCCO4)c(=N)n(Cc4ccc(F)cc4)c3nc12 (configuration not stated),inactive
5,O=C1/C(=C\Nn2cnnc2)c2ccccc2C(=O)N1c1ccccc1F,inactive
6,N#Cc1c(N)n(-c2cccc(Cl)c2)c2nc3ccccc3nc12,inactive
7,COc1cc(CO)c(Br)cc1OCC(N)=O,inactive
8,COCCn1c(SCC(=O)Nc2ccc(NC(C)=O)cc2)nc2ccccc2c1=O,inactive
9,Cc1cc(S(=O)(=O)c2cc3ccc(O)c(C)c3oc2=O)ccc1F,inactive
10,COc1ccccc1-c1sc2ccccc2c1-c1ccc(OCCN2CCCCC2)cc1,35.5 µM (active)
11,CCOC(=O)/C(=C\c1ccc(Cl)cc1)c1nc(O)c2c(C)c(C)sc2n1,39.8 µM (active)
12,CC1C/C(=N\NC(=O)c2ccc([N+](=O)[O-])cc2)CC(C)(C)C1 (configuration not stated),inactive
13,Cc1ccc(-c2nc3n(n2)C(c2ccccc2C)C=C(c2ccc(Cl)cc2)N3)cc1 (configuration not stated),inactive
14,CCCCC(=O)N/N=C/c1ccc(-c2ccc([N+](=O)[O-])cc2)o1,inactive
15,Cc1cc(/N=C/C=C2\N(C)c3ccccc3C2(C)C)n(CCC#N)n1,31.6 µM (active)
16,COC(=O)C1CCN(C(=O)COC(=O)c2oc3ccc(OC)cc3c2C)CC1,inactive
17,Cc1nn(Cc2ccccc2)c(C)c1/C=N/NC(=O)CNc1cccc(C(F)(F)F)c1,inactive
18,CNc1nc(-c2ccccc2)cc(-c2ccccc2)n1,inactive
19,Cc1ccc(-c2nn(-c3ccccc3)c3[nH]c(=O)c(CNCc4ccccc4)cc23)cc1,39.8 µM (active)
20,O=C(Cc1ccccc1)N/N=C/c1cc(Br)cc(Cl)c1O,inactive
21,Fc1ccc(-c2nnc3ccc(N4CCc5ccccc5C4)nn23)cc1,35.5 µM (active)
22,Cc1cccc(/C=N/NC(=O)c2cc(Br)ccc2O)n1,inactive
23,O=S(=O)(Nc1nccs1)c1ccc(F)cc1,inactive
24,CN(C)c1ccc(/C=N/NC(=O)c2ccc(Cn3cc(Br)cn3)o2)cc1,inactive
25,CC(Oc1ccccc1F)c1nnc(SCC(=O)N(c2ccccc2)C2CCS(=O)(=O)C2)o1 (configuration not stated),inactive
26,COCCN(CCOC)C(=O)c1cc2c(=O)n3ccccc3nc2s1,inactive

row,Compound,Potency
1,O=c1cc(N2CCCCC2)c(-c2ccccc2)nn1Cc1ccccc1,inactive
2,Cc1csc(Nc2ccc(Cl)cc2)[n+]1-c1ccc(Cl)cc1,inactive
3,Nc1ccc(N=Nc2ccc(O)cc2)c(N)n1,21.2 µM (active)
4,CC(=O)c1cccc(Nc2nc(-c3ccccc3)nc3ccccc23)c1,inactive
5,CC(C)c1ccc(CN2CCN(C(=O)CCl)CC2)cc1,15.8 µM (active)
6,Cc1c(NC(=O)CCC2CCCCC2)cc(C(=O)N2CCOCC2)cc1[N+](=O)[O-],inactive
7,Cc1ccc(-c2cc(C(F)(F)F)n3ncc(C(=O)N4CCCCC4c4cccnc4)c3n2)cc1 (configuration not stated),inactive
8,CN1CCN(CC/C=C2/c3ccccc3Sc3ccc(S(=O)(=O)N(C)C)cc32)CC1,35.5 µM (active)
9,Cc1ccc(-c2ncns2)cc1,inactive
10,CCC/C=C/c1ccc(CN2C(C(C)C)C(=O)N(Cc3cn(CCC4OCCO4)nn3)CCS2(=O)=O)cc1 (configuration not stated),35.5 µM (active)
11,COc1cccc(C(=O)NC2CCN(CC(=O)NCc3ccccc3F)CC2)c1,inactive
12,CC[n+]1c(C=C2C=CN(C)C=C2)ccc2cc(C)ccc21,10 µM (active)
13,CCCn1nc(NC(=O)CC(C)C)c2cc3cccc(C)c3nc21,inactive
14,COc1ccc(C[C@@H]2OC3(C=CC(=O)C=C3)O[C@H]2Cc2ccc(OC)cc2)cc1,3.98 µM (active)
15,CCCOc1ccc(C2C(C(=O)OC)=CN(CCOC)C=C2C(=O)OC)cc1,inactive
16,CCCCCCCCNCCS(=O)(=O)NCc1ccccc1,31.6 µM (active)
17,Cc1cccc(/C=C(\C(=O)C(=O)O)c2ccc3ccccc3n2)c1,inactive
18,COCCNc1oc(/C=C/c2cccs2)nc1S(=O)(=O)c1ccccc1,inactive
19,CCCCCCN1C[C@H](n2cc(-c3ccc(F)cc3)nn2)[C@@H](O)C[C@@H]1c1ccc(Cl)cc1,22.4 µM (active)
20,Cc1cccc(N=C(S)N=Nc2c(O)n(CN3CCOCC3)c3ccccc23)c1C,6.31 µM (active)
21,O=C(c1cc(Br)c(Br)s1)N1CCc2ccccc2C1,inactive
22,Cc1ccc(CCC(=O)Nc2ccc(Br)cc2)o1,inactive
23,O=C(c1ccc(Br)cc1)c1sc(N2CCOCC2)nc1-c1ccccc1,inactive
24,CCOC(=O)c1cc2c(=O)n3ccccc3nc2n(Cc2ccco2)/c1=N/C(=O)c1ccc(OC)cc1,inactive
25,CCOc1ncccc1C(=O)Nc1nc(C(C)(C)C)cs1,39.8 µM (active)
26,C=C(C)CNC(=O)c1ccc2nc(Cc3ccc(OC)cc3)oc2c1,inactive
